# Source: PubChem BioAssay (NCI)
# The panel holds about 79,000 compounds, 15% with a hit somewhere; the sample as a whole holds those more often. Unmarked numbers belong to inactive results. The source made the active and inactive calls. Cut-off read from the data, not from the text of the source: active = growth inhibition above about 70%; inactive = the rest.
# Experiments:
# [1] = NCI Yeast Anticancer Drug Screen. Data for the rad52 strain (AID 147);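 note: 0% = growth of vehicle-treated control cultures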; settings: S. cerevisiae rad52 mutant growth inhibition, active compounds read high
# Procedure, shortened: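 Screen used a yeast mutant impaired in DNA repair. After compound exposure, growth was measured. Values reflect inhibition compared with vehicle-treated cells.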
# [2] = NCI Yeast Anticancer Drug Screen. Data for the wt1 strain (AID 149);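 note: 0% = growth of vehicle-treated wt1 cultures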; settings: S. cerevisiae wt1 strain (SPY 50644) growth inhibition, active compounds read high
# Procedure, shortened: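 Compounds are added to wt1 yeast cultures. Growth is then measured. Inhibition is expressed relative to vehicle-treated controls.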
# [3] = NCI Yeast Anticancer Drug Screen. Data for the rad50EPP+ strain (AID 151);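 note: 0% = growth of vehicle-treated control cultures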; settings: S. cerevisiae rad50 mutant strain, active compounds read high
# Procedure, shortened: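 Exposing the rad50EPP+ strain to each compound, growth was compared with vehicle-only cultures to give inhibition.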
# [4] = NCI Yeast Anticancer Drug Screen. Data for the mgt1 strain (AID 153); settings: S. cerevisiae mgt1 mutant growth inhibition, active compounds read high
# Procedure, shortened: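 Genetically defined yeast (mgt1) treated with compound; inhibition of growth expressed against vehicle-treated controls.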
# [5] = NCI Yeast Anticancer Drug Screen. Data for the rad50 strain (AID 155);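 note: 0% = growth of vehicle-only cultures of the same strain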; settings: S. cerevisiae rad50 strain growth inhibition, active compounds read high
# Procedure, shortened: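 Inhibition values express reduced yeast growth in compound-treated cultures relative to vehicle-treated controls.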
# [6] = NCI Yeast Anticancer Drug Screen. Data for the mec2-1 strain (AID 157); settings: S. cerevisiae mec2-1 strain, active compounds read high
# Procedure, shortened: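 Readout is yeast growth inhibition, normalised to vehicle-treated controls, in the mec2-1 strain exposed to compound.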
# [7] = NCI Yeast Anticancer Drug Screen. Data for the rad14 strain (AID 159);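 note: 0% = growth of vehicle-treated control cultures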; settings: S. cerevisiae rad14 strain growth inhibition, active compounds read high
# Procedure, shortened: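 A mutant yeast strain defective in DNA damage repair is treated with compound; inhibition of its growth is scored against untreated, vehicle-exposed cultures.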
# [8] = NCI Yeast Anticancer Drug Screen. Data for the sgs1 mgt1 strain (AID 161);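 note: 0% = growth of cultures given vehicle only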; settings: S. cerevisiae sgs1 mgt1 strain, active compounds read high
# Procedure, shortened: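 Percent growth inhibition was derived by comparing compound-exposed mutant yeast with vehicle-exposed cultures. The strain carries alterations in DNA damage repair.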
# [9] = NCI Yeast Anticancer Drug Screen. Data for the CLN2oe strain (AID 163);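 note: 0% = growth of vehicle-only control cultures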; settings: S. cerevisiae CLN2oe strain, active compounds read high
# Procedure, shortened: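 Values reflect how much compound exposure reduced yeast growth, referenced to vehicle-exposed cells. Assay organism is a strain with a defined genetic change affecting cell-cycle control.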
# [10] = NCI Yeast Anticancer Drug Screen. Data for the cln2 rad14 strain (AID 165);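 note: 0% = growth equal to vehicle treated cultures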; settings: S. cerevisiae cln2 rad14 strain, active compounds read high
# Procedure, shortened: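 Relative to vehicle controls, growth inhibition of compound-treated cln2 rad14 yeast was recorded.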
# [11] = NCI Yeast Anticancer Drug Screen. Data for the bub3 strain (AID 167); settings: S. cerevisiae bub3 mutant strain, active compounds read high
# Procedure, shortened: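 Steps: expose the mutant yeast strain to compound; grow alongside vehicle-treated cultures; measure growth; express inhibition against the vehicle cultures.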
# [12] = NCI Yeast Anticancer Drug Screen. Data for the wt2 strain (AID 169);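 note: 0% = growth of vehicle-treated yeast cultures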; settings: S. cerevisiae wt2 strain growth inhibition, active compounds read high
# Procedure, shortened: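 Values express reduction in yeast growth under compound treatment, referenced to vehicle-treated cells.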
# [13] = NCI Yeast Anticancer Drug Screen. Data for the mlh1 strain (AID 171);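 note: 0% = growth of vehicle-treated control cultures of the same strain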; settings: S. cerevisiae mlh1 strain growth inhibition, active compounds read high
# Procedure, shortened: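 Steps: expose the defined-mutant yeast strain to compound; expose a parallel culture to vehicle; measure growth; express compound effect as inhibition relative to the vehicle culture.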
# [14] = NCI Yeast Anticancer Drug Screen. Data for the sgs1 strain (AID 173);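 note: 0% = growth of vehicle-only control cultures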; settings: S. cerevisiae sgs1 mutant, active compounds read high
# Procedure, shortened: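 Treat defined-mutant yeast with compound; measure growth; calculate inhibition relative to vehicle-treated cells.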
# [15] = NCI Yeast Anticancer Drug Screen. Data for the mlh1 rad18 strain (AID 175); settings: S. cerevisiae mlh1 rad18 strain growth inhibition, active compounds read high
# Procedure, shortened: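 Test agents were incubated with a yeast strain of defined genotype (DNA damage repair defect). Inhibition of growth was derived by comparison with vehicle-exposed cultures.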
# [16] = NCI Yeast Anticancer Drug Screen. Data for the rad18 strain (AID 177); settings: S. cerevisiae rad18 mutant growth inhibition, active compounds read high
# Procedure, shortened: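 A genetically defined yeast mutant impaired in DNA damage repair was treated with test compounds, then its growth was measured against cultures receiving vehicle alone.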
# [17] = at 5.0 µM (retest, dose inferred, filed as 0.5)
# [18] = at 50.0 µM (retest, dose inferred, filed as 5.0)
smiles,measurement,setting,value
Cc1ccc2c(c1)C1(C)c3cc(C)ccc3SP1S2 (stereo not drawn),growth inhibition,[1]; at 1.2 µM,20%
same,growth inhibition,[1]; at 3.7 µM,22%
same,growth inhibition,[1]; at 11.0 µM,20%
same,growth inhibition,[1]; at 33.0 µM,51%
same,growth inhibition,[1]; at 100.0 µM,55%
same,growth inhibition,[2]; at 1.2 µM,19%
same,growth inhibition,[2]; at 3.7 µM,9%
same,growth inhibition,[2]; at 11.0 µM,25%
same,growth inhibition,[2]; at 33.0 µM,26%
same,growth inhibition,[2]; at 100.0 µM,36%
same,growth inhibition,[3]; at 1.2 µM,4%
same,growth inhibition,[3]; at 3.7 µM,7%
same,growth inhibition,[3]; at 11.0 µM,17%
same,growth inhibition,[3]; at 33.0 µM,47%
same,growth inhibition,[3]; at 100.0 µM,50%
same,growth inhibition,[4]; at 1.2 µM,10%
same,growth inhibition,[4]; at 3.7 µM,3%
same,growth inhibition,[4]; at 11.0 µM,9%
same,growth inhibition,[4]; at 33.0 µM,37%
same,growth inhibition,[4]; at 100.0 µM,43%
same,growth inhibition,[5]; at 1.2 µM,17%
same,growth inhibition,[5]; at 3.7 µM,11%
same,growth inhibition,[5]; [17],-4%
same,growth inhibition,[5]; at 11.0 µM,18%
same,growth inhibition,[5]; at 33.0 µM,39%
same,growth inhibition,[5]; [18],51%
same,growth inhibition,[5]; at 50.0 µM,71.7% (active)
same,growth inhibition,[5]; at 100.0 µM,54%
same,growth inhibition,[6]; at 1.2 µM,11%
same,growth inhibition,[6]; at 3.7 µM,21%
same,growth inhibition,[6]; [17],-12%
same,growth inhibition,[6]; at 11.0 µM,18%
same,growth inhibition,[6]; at 33.0 µM,30%
same,growth inhibition,[6]; [18],17%
same,growth inhibition,[6]; at 50.0 µM,40.1%
same,growth inhibition,[6]; at 100.0 µM,30%
same,growth inhibition,[7]; at 1.2 µM,0%
same,growth inhibition,[7]; at 3.7 µM,-10%
same,growth inhibition,[7]; at 11.0 µM,-23%
same,growth inhibition,[7]; at 33.0 µM,15%
same,growth inhibition,[7]; at 100.0 µM,29%
same,growth inhibition,[8]; [17],6%
same,growth inhibition,[8]; [18],54%
same,growth inhibition,[8]; at 50.0 µM,63%
same,growth inhibition,[9]; at 1.2 µM,15%
same,growth inhibition,[9]; at 3.7 µM,-13%
same,growth inhibition,[9]; at 11.0 µM,-14%
same,growth inhibition,[9]; at 33.0 µM,25%
same,growth inhibition,[9]; at 100.0 µM,4%
same,growth inhibition,[10]; [17],28%
same,growth inhibition,[10]; [18],71% (active)
same,growth inhibition,[10]; at 50.0 µM,52.9%
same,growth inhibition,[11]; at 1.2 µM,23%
same,growth inhibition,[11]; at 3.7 µM,18%
same,growth inhibition,[11]; [17],-3%
same,growth inhibition,[11]; at 11.0 µM,20%
same,growth inhibition,[11]; at 33.0 µM,22%
same,growth inhibition,[11]; [18],59%
same,growth inhibition,[11]; at 50.0 µM,42.8%
same,growth inhibition,[11]; at 100.0 µM,42%
same,growth inhibition,[12]; at 1.2 µM,13%
same,growth inhibition,[12]; at 3.7 µM,1%
same,growth inhibition,[12]; at 11.0 µM,18%
same,growth inhibition,[12]; at 33.0 µM,36%
same,growth inhibition,[12]; at 100.0 µM,50%
same,growth inhibition,[13]; at 1.2 µM,-5%
same,growth inhibition,[13]; at 3.7 µM,-22%
same,growth inhibition,[13]; at 11.0 µM,-3%
same,growth inhibition,[13]; at 33.0 µM,26%
same,growth inhibition,[13]; at 100.0 µM,39%
same,growth inhibition,[14]; at 1.2 µM,6%
same,growth inhibition,[14]; at 3.7 µM,4%
same,growth inhibition,[14]; at 11.0 µM,18%
same,growth inhibition,[14]; at 33.0 µM,46%
same,growth inhibition,[14]; at 100.0 µM,51%
same,growth inhibition,[15]; [17],4%
same,growth inhibition,[15]; [18],74% (active)
same,growth inhibition,[15]; at 50.0 µM,46.9%
same,growth inhibition,[16]; at 1.2 µM,8%
same,growth inhibition,[16]; at 3.7 µM,-3%
same,growth inhibition,[16]; at 11.0 µM,7%
same,growth inhibition,[16]; at 33.0 µM,27%
same,growth inhibition,[16]; at 100.0 µM,52%
CCC1(OC(=O)CN)C(=O)OCc2c1cc1n(c2=O)Cc2cc3ccccc3nc2-1 (stereo not drawn),growth inhibition,[1]; at 1.2 µM,93% (active)
same,growth inhibition,[1]; at 3.7 µM,95% (active)
same,growth inhibition,[1]; at 11.0 µM,96% (active)
same,growth inhibition,[1]; at 33.0 µM,97% (active)
same,growth inhibition,[1]; at 100.0 µM,97% (active)
same,growth inhibition,[2]; at 1.2 µM,-1%
same,growth inhibition,[2]; at 3.7 µM,4%
same,growth inhibition,[2]; at 11.0 µM,51%
same,growth inhibition,[2]; at 33.0 µM,88% (active)
same,growth inhibition,[2]; at 100.0 µM,94% (active)
same,growth inhibition,[3]; at 1.2 µM,45%
same,growth inhibition,[3]; at 3.7 µM,67%
same,growth inhibition,[3]; at 11.0 µM,85% (active)
same,growth inhibition,[3]; at 33.0 µM,92% (active)
same,growth inhibition,[3]; at 100.0 µM,93% (active)
same,growth inhibition,[4]; at 1.2 µM,20%
same,growth inhibition,[4]; at 3.7 µM,25%
same,growth inhibition,[4]; at 11.0 µM,50%
same,growth inhibition,[4]; at 33.0 µM,80% (active)
same,growth inhibition,[4]; at 100.0 µM,91% (active)
same,growth inhibition,[5]; at 1.2 µM,94% (active)
same,growth inhibition,[5]; at 3.7 µM,96% (active)
same,growth inhibition,[5]; [17],97% (active)
same,growth inhibition,[5]; at 11.0 µM,97% (active)
same,growth inhibition,[5]; at 33.0 µM,97% (active)
same,growth inhibition,[5]; [18],97% (active)
same,growth inhibition,[5]; at 50.0 µM,98% (active)
same,growth inhibition,[5]; at 100.0 µM,97% (active)
same,growth inhibition,[6]; at 1.2 µM,19%
same,growth inhibition,[6]; at 3.7 µM,82% (active)
